According to PubChem BioAssay (NCI):
The panel holds about 79,000 compounds, 15% with a hit somewhere; the sample as a whole holds those more often. Calls of active or inactive are those of the source. Cut-off read from the data, not from the text of the source: active = growth inhibition above about 70%; inactive = the rest.

Columns and labels:
[1] = NCI Yeast Anticancer Drug Screen. Data for the rad52 strain (AID 147);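 note: 0% = growth of vehicle-treated control cultures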; conditions: S. cerevisiae rad52 mutant growth inhibition, hits give high values
Outline: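 Here a repair-compromised yeast strain receives each compound; its growth is then quantified and normalised to vehicle-only controls.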

[2] = NCI Yeast Anticancer Drug Screen. Data for the rad50 strain (AID 155);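 note: 0% = growth of vehicle-only cultures of the same strain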; conditions: S. cerevisiae rad50 strain growth inhibition, hits give high values
Outline: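 Growth of the mutant yeast was measured after compound exposure and referenced to vehicle-treated cultures.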

[3] = NCI Yeast Anticancer Drug Screen. Data for the mec2-1 strain (AID 157); conditions: S. cerevisiae mec2-1 strain, hits give high values
Outline: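 Using mec2-1 yeast: add compound, measure growth, express inhibition versus vehicle-treated cultures.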

[4] = NCI Yeast Anticancer Drug Screen. Data for the rad14 strain (AID 159);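 note: 0% = growth of vehicle-treated control cultures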; conditions: S. cerevisiae rad14 strain growth inhibition, hits give high values
Outline: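 Here, inhibition of yeast growth was measured after compound exposure, using a strain with a genetic defect in DNA damage repair and vehicle-treated cultures as the reference.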

[5] = NCI Yeast Anticancer Drug Screen. Data for the sgs1 mgt1 strain (AID 161);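 note: 0% = growth of cultures given vehicle only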; conditions: S. cerevisiae sgs1 mgt1 strain, hits give high values
Outline: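 Compounds are added to genetically altered yeast, and growth is compared with cultures given vehicle alone to give percent inhibition.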

[6] = NCI Yeast Anticancer Drug Screen. Data for the CLN2oe strain (AID 163);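 note: 0% = growth of vehicle-only control cultures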; conditions: S. cerevisiae CLN2oe strain, hits give high values
Outline: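 Whole-cell yeast growth assay. A strain engineered for altered cell-cycle control received compound, and inhibition relative to vehicle-treated cultures was recorded.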

[7] = NCI Yeast Anticancer Drug Screen. Data for the cln2 rad14 strain (AID 165);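 note: 0% = growth equal to vehicle treated cultures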; conditions: S. cerevisiae cln2 rad14 strain, hits give high values
Outline: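 Yeast strain cln2 rad14, bearing defects in cell cycle control and DNA repair, serves as the test system; values reflect growth inhibition compared with vehicle.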

[8] = NCI Yeast Anticancer Drug Screen. Data for the bub3 strain (AID 167); conditions: S. cerevisiae bub3 mutant strain, hits give high values
Outline: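 Whole-cell yeast assay. The mutant strain was incubated with compounds, and growth inhibition was determined by comparison with vehicle-treated cells.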

[9] = NCI Yeast Anticancer Drug Screen. Data for the wt2 strain (AID 169);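 note: 0% = growth of vehicle-treated yeast cultures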; conditions: S. cerevisiae wt2 strain growth inhibition, hits give high values
Outline: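 Treated yeast vs. vehicle-treated yeast: growth inhibition determined.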

[10] = NCI Yeast Anticancer Drug Screen. Data for the mlh1 strain (AID 171);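 note: 0% = growth of vehicle-treated control cultures of the same strain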; conditions: S. cerevisiae mlh1 strain growth inhibition, hits give high values
Outline: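 A yeast strain with a defined genetic lesion serves as the test organism. Cultures receive compound or vehicle, and growth is measured.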

[11] = NCI Yeast Anticancer Drug Screen. Data for the sgs1 strain (AID 173);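 note: 0% = growth of vehicle-only control cultures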; conditions: S. cerevisiae sgs1 mutant, hits give high values
Outline: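 A genetically defined yeast mutant is incubated with the test compound, and its growth is compared to that of the same strain given vehicle.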

[12] = NCI Yeast Anticancer Drug Screen. Data for the mlh1 rad18 strain (AID 175); conditions: S. cerevisiae mlh1 rad18 strain growth inhibition, hits give high values
Outline: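 Steps: expose repair-defective yeast to compound; measure growth; express inhibition against vehicle-treated controls.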

[13] = NCI Yeast Anticancer Drug Screen. Data for the rad18 strain (AID 177); conditions: S. cerevisiae rad18 mutant growth inhibition, hits give high values
Outline: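 Measured value is growth inhibition of a yeast strain bearing a DNA repair alteration, referenced to vehicle-treated cells.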

[14] = at 5.0 µM (retest, dose inferred, filed as 0.5)
[15] = at 50.0 µM (retest, dose inferred, filed as 5.0)

Measured: growth inhibition

CC1(c2ccccc2)O[C@@H]2C[C@H]3[C@@H]4CCC5=CC(=O)C=C[C@]5(C)[C@@]4(F)[C@@H](O)C[C@]3(C)[C@]2(C(=O)CO)O1 (stereo partly drawn)
inactive: [1]; at 1.2 µM -3% | [1]; at 3.7 µM -2% | [1]; at 11.0 µM 6% | [1]; at 33.0 µM 62% | [2]; at 1.2 µM -2% | [2]; at 3.7 µM 0% | [2]; [14] 15% | [2]; at 11.0 µM 6% | [2]; at 33.0 µM 51% | [2]; [15] 35% | [3]; at 1.2 µM 3% | [3]; at 3.7 µM 5% | [3]; [14] 1% | [3]; at 11.0 µM 10% | [3]; at 33.0 µM 41% | [3]; [15] 8% | [4]; at 1.2 µM -2% | [4]; at 3.7 µM 2% | [4]; at 11.0 µM 11% | [5]; [14] 2% | [5]; [15] 33% | [6]; at 1.2 µM -5% | [6]; at 3.7 µM -11% | [6]; at 11.0 µM -4% | [6]; at 33.0 µM 53% | [7]; [14] 6% | [7]; [15] 15% | [8]; at 1.2 µM -3% | [8]; at 3.7 µM -10% | [8]; [14] -11% | [8]; at 11.0 µM -4% | [8]; at 33.0 µM 21% | [8]; [15] 10% | [9]; at 1.2 µM 1% | [9]; at 3.7 µM -1% | [9]; at 11.0 µM -2% | [9]; at 33.0 µM 60% | [10]; at 1.2 µM -1% | [10]; at 3.7 µM 2% | [10]; at 11.0 µM 5% | [10]; at 33.0 µM 66% | [11]; at 1.2 µM 0% | [11]; at 3.7 µM 3% | [11]; at 11.0 µM 10% | [11]; at 33.0 µM 62% | [12]; [14] -4% | [12]; [15] 56% | [13]; at 1.2 µM -1% | [13]; at 3.7 µM 4% | [13]; at 11.0 µM 21%
active: [1]; at 100.0 µM 98% | [2]; at 50.0 µM 92.7% | [2]; at 100.0 µM 97% | [3]; at 50.0 µM 91.2% | [3]; at 100.0 µM 98% | [4]; at 33.0 µM 75% | [4]; at 100.0 µM 99% | [5]; at 50.0 µM 92.1% | [6]; at 100.0 µM 98% | [7]; at 50.0 µM 95.8% | [8]; at 50.0 µM 90.9% | [8]; at 100.0 µM 95% | [9]; at 100.0 µM 98% | [10]; at 100.0 µM 96% | [11]; at 100.0 µM 97% | [12]; at 50.0 µM 96.2% | [13]; at 33.0 µM 76% | [13]; at 100.0 µM 98%
